Data published in PubChem BioAssay (NCI).
This is part of a sample that, as a whole, favours compounds with a hit. Of some 83,000 tested, about 20% had one in any assay.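 96-well plates, one dose, 48 hours. Percent growth reported; active if below 10.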 Unmarked numbers belong to inactive results. The source made the active and inactive calls.

The molecules below were run on NCI-H522 lung (assay: NCI-60 one-dose screen, 48 h (100 = growth as untreated, 0 = no growth, -100 = all killed)). Conditions: 10 µM unless noted.
Protocol: Growth inhibition of the NCI-H522 human Non-Small Cell Lung tumor cell line is measured as a screen for anti-cancer activity. Cells are grown in 96 well plates and exposed to the test compound for 48 hours. Compounds are tested at a single concentration, which is 10^-5 M for most compounds. The reported endpoint is percent growth (GI% or GIPRCNT), where numbers from 0 - 100% represent growth inhibition, and numbers from -100% - 0 represent cell death. For example, a value of 40 represents 60% growth inhibition. A value of 0 means no net growth occurred over the course of the experiment. A value of -40 indicates 40% of cells at the beginning of the experiment died by the end of the experiment. A value of -100 means all cells are dead at the end of the experiment.
NCI-60 Human Tumor Cell Lines Screen was performed using the standard one-dose NCI protocol, which is described in more detail at https://dtp.cancer.gov/discovery_development/nci-60/default.htm.
Compounds with GIPRCNT values below 10 were considered active. Activity score was based on GIPRCNT using the following formula: […]
Score is 0 for GIPRCNT values of 100 or above, 50 for GIPRCNT values of 0, and 100 for GIPRCNT values of -100.
Molecule COc1ccc(C(=NN=C(N)N)c2ccc(OC)cc2)cc1 has a growth of 34%.
O=C(NCCCNc1cc(-c2cn(-c3ccccc3)nc2-c2cccc(O)c2)ccn1)c1ccccc1 was tested, and the growth was 7.01% (active).
COCCc1ccc(OCC(O)CNC(C)C)cc1 (stereo not given) showed a growth of 93.3%.
For Cc1ccc2nc3ccccc3c(NCc3ccccc3)c2c1, the growth was 37%.
In the case of O=[N+]([O-])c1ccc(Sc2cccc[n+]2[O-])c2nonc12, the growth is reported as -70.8% (active).
With Cc1cc(NCc2cc(Nc3ccnc4cc(Cl)ccc34)ccc2F)nc(N2CCCC2)n1 the growth was -40.3% (active).
Work on COc1ccc(-c2ccc3c(c2)sc2nc(-c4ccc(F)cc4)cn23)cc1 yielded a growth of 66.1%.
NC(=O)c1ccc[n+](Cc2ccc(Cl)cc2Cl)c1 showed a growth of 79.4%.
Work on O=C(N=c1oc2ccccc2cc1-c1cc2ccccc2[nH]1)c1ccc(Cl)cc1 yielded a growth of 14.2%.
Work on N#Cc1c(N2CCNCC2)nc2sc3cc(Cl)c(Cl)cc3n2c1=N yielded a growth of 67.3%.
O=C(c1ccccc1)N1N=C(c2ccccc2)CC1c1nnc2n(Cc3ccccc3)c(=O)c3c4c(sc3n12)CCCC4 (stereo not given) showed a growth of 91.6%.
For COc1cc2nc(Cl)nc(Nc3ccc(S(=O)(=O)Nc4nccs4)cc3)c2cc1OC, the growth was 91.3%.
COc1ccc(-c2nc3ccc4[nH]ncc4c3c3c2CCCC3)cc1B(O)O was tested, and the growth was 48.1%.
COc1cc2c(cc1-c1c(C)noc1C)ncc1nc(C3CCC(F)(F)CC3)n(C3CCC(OC(F)F)CC3)c12 (stereo not given) gave a growth of 12.5%.
For CN1CCN(CC(=O)Nc2nc(-c3cccc(NS(=O)(=O)c4cccc5c(N(C)C)cccc45)c3)cs2)CC1, the growth was 67.7%.
For COc1ccc(/C=N\NC(=O)c2cc(-c3ccc(Br)cc3)n(-c3ccc(S(N)(=O)=O)cc3)n2)cc1, the growth was 18.9%.
With COc1ccc2nc(NNC(=O)c3cnccn3)c3cccn3c2c1 the growth was -2.64% (active).
With CSc1n(Cc2ccc3ccccc3c2)c(C)c[n+]1Cc1ccc2ccccc2c1 the growth was -26.9% (active).
In the case of CN(Cc1cnc2nc(N)nc(N)c2n1)c1ccc(C(=O)N[C@@H](CCc2nn[nH]n2)c2nn[nH]n2)cc1, the growth is reported as 40.9%.
O=C(COc1ccc(/C=C2\Oc3ccccc3C2=O)cc1)c1ccc(Cl)cc1 showed a growth of 96.1%.
Molecule NS(=O)(=O)c1cnccc1Oc1cccc2cccnc12 has a growth of 95.7%.
Cc1cc(Cl)nc(NCc2cc(Nc3ccnc4cc(Cl)ccc34)ccc2F)n1 was tested, and the growth was 45.1%.
Work on C=CCNc1nc(NN2C(=O)c3cccc4cccc(c34)C2=O)nc(-n2cnc3ccccc32)n1 yielded a growth of 76.6%.
In the case of COc1cccc2c1C(=O)c1c(O)c3c(c(O)c1C2=O)CC(O)(/C(C)=N/NC(=O)CCCCC(=O)N/N=C(\C)C1(O)Cc2c(O)c4c(c(O)c2C(OC2CC(N)C(O)C(C)O2)C1)C(=O)c1c(OC)cccc1C4=O)CC3OC1CC(N)C(O)C(C)O1 (stereo not given), the growth is reported as -57.7% [5 µM] (active).
COc1ccc2[nH]c(O)c(C(=Nc3ccc(N(C)C(=O)CN4CCN(C)CC4)cc3)c3ccccc3)c2c1 gave a growth of 67.2%.
Work on N#Cc1c2c(nn(-c3ccccc3)c1=O)C(O)=C([N+](=O)[O-])C(c1ccccc1)C2 (stereo not given) yielded a growth of 77.8%.
Molecule COCCN(C(=O)c1ccc(F)cc1F)c1c(N)n(Cc2ccccc2)c(=O)[nH]c1=O has a growth of 98.3%.
Work on CC(C)(C)n1cc(-c2ccnc(NCCCNS(=O)(=O)c3ccccc3)c2)c(-c2ccccc2)n1 yielded a growth of 74.6%.
With C=C1C(=O)O[C@H]2[C@H]1CC/C(COC(=O)C(=O)c1cn(C)c3ccc(OC)cc13)=C\CC[C@@]1(C)O[C@@H]21 the growth was -61.4% (active).
CC(=O)OC[C@H]1OC(Sc2sc(C(=O)c3ccc(Br)cc3)c(N)c2-c2nc3ccccc3s2)[C@H](OC(C)=O)[C@@H](OC(C)=O)[C@@H]1OC(C)=O (stereo not given in full) gave a growth of 63.8%.
In the case of COc1cc(C2CC(c3cc(OC)c(OCCCOc4ccc(-n5c(/C=C/c6ccccc6)nc6ccccc6c5=O)cc4)c(OC)c3)=NO2)cc(OC)c1OC (stereo not given), the growth is reported as 91.1%.
With COc1ccc(NC(=O)CSc2nnc(-c3cc(-c4ccc(S(N)(=O)=O)cc4)nc4ccccc34)n2-c2ccccc2)cc1 the growth was 78%.
COc1ccc(-c2nc(SCC(=O)Nc3nc(-c4ccccc4)cs3)[nH]c(=O)c2C#N)cc1 showed a growth of 84%.
Work on O=C(Nc1ccccc1-c1nc2ccccc2c(=O)[nH]1)c1cc2ccccc2[nH]1 yielded a growth of 78.8%.
Cc1ccc(C(=O)COc2cccc(/C=C3\Oc4ccccc4C3=O)c2)cc1 showed a growth of 78.2%.
Molecule Cc1c(O)cc(-c2cnc(N/N=C\c3ccc(Cl)cc3)s2)c(O)c1C has a growth of 65.1%.
For Oc1ccc(CN2CCC(N3CCOCC3)CC2)c2cccnc12, the growth was -14.9% (active).
O=C(Nc1cccc2c(O)c(N=Nc3ccc(S(=O)(=O)Nc4nccs4)cc3)cc(N=Nc3ccc(S(=O)(=O)Nc4nccs4)cc3)c12)C(Cl)Cl was tested, and the growth was -42.5% (active).
Work on N#Cc1c(-c2cccc(Cl)c2)cc(-c2cccc(Cl)c2)[nH]c1=O yielded a growth of 64.4%.
In the case of CC1O[C@@H](OC2[C@H](OC(=O)/C=C/c3ccc(O)c(O)c3)C(COC3O[C@H](C)C(O)C(O)[C@@H]3O)O[C@@H](OCCc3ccc(O)c(O)c3)[C@H]2O)[C@@H](O)C(O)[C@H]1O (stereo not given in full), the growth is reported as 86.6%.
